Screening data from PubChem BioAssay.
FECH block – inhibitors of human ferrochelatase; P22830; purified FECH, Ni-mesoporphyrin absorbance 550 nm; calls only at 10 µM (by protocol); 3.3% of 20,000 active; AID 1671448;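 active = enzyme reaction rate more than 3 SD below the solvent-only control wells on the same plate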;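 also: lower slope than DMSO wells means FECH inhibition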
An asterisk follows results filed as active; i = inactive; + = active, no number. This excerpt belongs to a sample that is enriched for hits.

SMILES	FECH block
Cc1ncc(CO)c(CN2CCC3(CCN(C)CC3)C2)c1O	i
CCOc1ccc(CN2CCC3(CC2)CN(C)CCN3C)cn1	i
CN1CCC(C(=O)N2CCN3C(=O)CNC(=O)C3C2)(c2ccccc2)CC1 (configuration not stated)	i
O=S1(=O)N(Cc2ccc(Cl)cc2)CCCN1Cc1ccccc1Cl	+
c1cc(C2NCCc3[nH]cnc32)c2cc[nH]c2c1 (configuration not stated)	i
O=C(Cc1ccc(O)cc1)N1CCN(Cc2ccccc2CO)CC1	i
Cc1cc(NC(=O)c2cccn(Cc3ccc(C(F)(F)F)cc3)c2=O)no1	i
Cc1ccc(CN2CCCN(Cc3ccccc3C)S2(=O)=O)cc1	i
Cc1ccc(CN2CCCN(Cc3ccc(Cl)cc3)S2(=O)=O)cc1	+
CCn1cc(C2=CCN(CCCOc3ccccc3)CC2)cn1	i
